{"source": "PubChem BioAssay AID624255", "about": "(Broad Institute, 2012)", "note": "Among all 77,000 compounds or so, about 4,600 (6%) were called active. Not shown: some 1% with an inconclusive outcome. The entries come from a sample that favours actives as a whole. Unmarked numbers belong to inactive results.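 The calls were made as follows: active = mean inhibition above about 93%, with at least 55% of replicates each passing it (limit read from the data, passing the limit was not always enough); inconclusive = only one of those two conditions holds; inactive = neither condition holds.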", "data": [{"assay": "T. cruzi intracellular proliferation inhibitors, primary screen, cell-based, beta-gal Tulahuen parasites, NIH3T3 host, luminescence (AID 624255)", "conditions": "T. cruzi beta-gal in NIH3T3, GalScreen luminescence, 90 h; at 8.34 µM; stronger effect = higher value", "values": [{"smiles": "CNC(=O)C[C@@H]1CC[C@@H]2[C@H](COc3ccc(NC(=O)c4cccs4)cc3C(=O)N2C)O1", "inhibition": "9.57%"}, {"smiles": "O=C(Cc1ccccc1)N1CC[C@H]2[C@H](CO)Nc3ccc(-c4ccccc4F)cc3[C@H]21", "inhibition": "111% (active)"}, {"smiles": "COCC#Cc1ccc2c(c1)O[C@H](CN(C)C(=O)CC1CC1)[C@@H](C)CN([C@@H](C)CO)S2(=O)=O", "inhibition": "72.2%"}, {"smiles": "O=C(CN1CCOCC1)N1CCCCN2[C@@H](CO)[C@H](c3ccc(/C=C/c4ccccc4)cc3)[C@@H]2C1", "inhibition": "102% (active)"}, {"smiles": "CCC(=O)N(C)C[C@H]1Oc2cc(C#CC3CC3)ccc2S(=O)(=O)N([C@H](C)CO)C[C@H]1C", "inhibition": "-39.9%"}, {"smiles": "O=C(NCC1CC1)[C@@H]1[C@@H](CO)[C@@H]2Cn3c(ccc(C4=CCCC4)c3=O)[C@H]1N2CCC(F)(F)F", "inhibition": "-0.412%"}, {"smiles": "O=S(=O)(Cc1ccccc1)N1CCCCN2[C@H](CO)[C@@H](c3ccc(-c4cncnc4)cc3)[C@H]2C1", "inhibition": "91%"}, {"smiles": "O=C(Nc1ccc(Cl)cc1)N[C@@H]1CC[C@@H](CCNC(=O)c2ccccc2F)O[C@H]1CO", "inhibition": "169% (active)"}, {"smiles": "COc1ccccc1S(=O)(=O)N1CC[C@@H]2[C@H]1c1cc(-c3ccccc3)ccc1N[C@@H]2CO", "inhibition": "71.9%"}, {"smiles": "CC(=O)Nc1ccc2c(c1)C(=O)N(C)[C@H]1CC[C@H](CC(=O)NCc3ccccc3Cl)O[C@H]1CO2", "inhibition": "-40.6%"}, {"smiles": "COc1ccc(S(=O)(=O)N2C[C@@H](O)COC[C@H]3O[C@H](CC(=O)N[C@H]4CCN(Cc5ccccc5)C4)CC[C@@H]32)cc1", "inhibition": "77.6%"}, {"smiles": "CC(=O)N1C[C@@H]2[C@H](c3ccccc31)[C@H](CO)N2C(=O)Nc1ccc(F)cc1", "inhibition": "-6.85%"}, {"smiles": "CCC(=O)Nc1ccc2c(c1)C(=O)N(C)[C@@H]1CC[C@@H](CC(=O)NCCc3ccccc3)O[C@H]1CO2", "inhibition": "49.1%"}, {"smiles": "C[C@@H]1CN([C@H](C)CO)C(=O)c2cc(NC(=O)Nc3ccc4c(c3)OCO4)ccc2O[C@@H](C)CCCCO[C@@H]1CN(C)Cc1ccc2c(c1)OCO2", "inhibition": "81.6%"}, {"smiles": "COCC(=O)Nc1ccc2c(c1)[C@@H]1C[C@H](CC(=O)NCc3ccc(Cl)cc3)O[C@H](CO)[C@@H]1O2", "inhibition": "0.832%"}, {"smiles": "C[C@@H]1CCCCO[C@H](CN(C)C(=O)Nc2ccc(C(F)(F)F)cc2)[C@H](C)CN([C@H](C)CO)C(=O)c2cc(NC(=O)Nc3ccc(C(F)(F)F)cc3)ccc2O1", "inhibition": "120% (active)"}, {"smiles": "N#C[C@@H]1N[C@@H](CO)[C@@H]1c1ccc(C#Cc2ccccc2F)cc1", "inhibition": "79.1%"}, {"smiles": "C[C@@H]1CN([C@@H](C)CO)S(=O)(=O)c2ccc(C#CCN(C)C)cc2O[C@H]1CN(C)C(=O)C1CC1", "inhibition": "94.7% (active)"}, {"smiles": "CC(C)(O)C#Cc1ccc([C@H]2[C@@H](CO)N3CCCCN(C(=O)c4ccncc4)C[C@H]23)cc1", "inhibition": "10.9%"}, {"smiles": "N#C[C@@H]1[C@@H](c2ccc(C3=CCCCC3)cc2)[C@@H](CO)N1C(=O)c1cccc(F)c1", "inhibition": "5.72%"}, {"smiles": "CN(C)CC(=O)Nc1ccc2c(c1)[C@@H]1C[C@H](CC(=O)NCC3CC3)O[C@@H](CO)[C@@H]1O2", "inhibition": "-19.8%"}, {"smiles": "C[C@@H]1CCCCO[C@H](CN(C)S(=O)(=O)c2cn(C)cn2)[C@@H](C)CN([C@@H](C)CO)C(=O)c2cc(NC(=O)CCC(F)(F)F)ccc2O1", "inhibition": "28.2%"}, {"smiles": "CCCNC(=O)N1[C@H](C#N)[C@@H](c2ccc(C3=CCCC3)cc2)[C@H]1CO", "inhibition": "-28.9%"}, {"smiles": "CO[C@H]1CN(C)C(=O)c2ccc(NS(C)(=O)=O)cc2OC[C@H](C)N(C(=O)C2CCC2)C[C@H]1C", "inhibition": "11%"}, {"smiles": "C[C@@H]1CCCCO[C@H](CN(C)Cc2ccccc2)[C@@H](C)CN([C@H](C)CO)C(=O)c2cc(NS(=O)(=O)c3ccc(Cl)cc3)ccc2O1", "inhibition": "-26.9%"}, {"smiles": "CO[C@H]1CN(C)C(=O)c2cc(NC(=O)C3CCC3)ccc2OC[C@H](C)N(C)C[C@H]1C", "inhibition": "17%"}, {"smiles": "C[C@@H]1CN([C@H](C)CO)S(=O)(=O)c2ccc(-c3ccncc3)cc2O[C@@H]1CN(C)C(=O)Nc1ccc(C(F)(F)F)cc1", "inhibition": "82.6%"}, {"smiles": "COCC(=O)Nc1ccc2c(c1)C(=O)N(C)C[C@@H](OC)[C@H](C)CN(C(=O)CC1CC1)[C@H](C)CO2", "inhibition": "34.9%"}, {"smiles": "CC(=O)N1[C@@H](CO)[C@H](c2ccccc2)[C@@H]1CN(C(=O)c1ccccc1)C(C)C", "inhibition": "26.7%"}, {"smiles": "CC(C)C#Cc1cnc2c(c1)C(=O)N([C@H](C)CO)C[C@@H](C)[C@H](CN(C)Cc1ccccc1)O2", "inhibition": "-6.87%"}, {"smiles": "CC(=O)N(C)C[C@H]1Oc2cc(C#CCN(C)C)ccc2S(=O)(=O)N([C@H](C)CO)C[C@H]1C", "inhibition": "56.9%"}, {"smiles": "CO[C@@H]1CN(C)C(=O)c2ccc(NC(=O)c3ccc(F)cc3)cc2OC[C@H](C)NC[C@@H]1C", "inhibition": "-9.72%"}, {"smiles": "C[C@@H]1CCCCO[C@@H](CN(C)C(=O)Nc2ccc(C(F)(F)F)cc2)[C@H](C)CN([C@H](C)CO)C(=O)c2cc(NC(=O)c3ccccc3)ccc2O1", "inhibition": "94.9%"}, {"smiles": "Cc1ccccc1S(=O)(=O)N1[C@H](C#N)[C@H](c2ccccc2)[C@H]1CO", "inhibition": "-43.9%"}, {"smiles": "COCC#Cc1ccc([C@@H]2[C@@H](CO)N3CCCCN(C(=O)COC)C[C@@H]23)cc1", "inhibition": "12.3%"}, {"smiles": "C[C@@H]1CN([C@@H](C)CO)C(=O)c2cc(NS(=O)(=O)c3cn(C)cn3)ccc2O[C@@H](C)CCCCO[C@H]1CN(C)S(=O)(=O)c1cn(C)cn1", "inhibition": "-14.8%"}, {"smiles": "CCCC(=O)Nc1ccc2c(c1)C(=O)N(C)[C@H]1CC[C@@H](CC(=O)NCc3ccccc3)O[C@@H]1CO2", "inhibition": "-21.7%"}, {"smiles": "C[C@@H]1CN([C@H](C)CO)C(=O)c2cc(/C=C/c3ccccc3)cnc2O[C@@H]1CN(C)Cc1ccncc1", "inhibition": "96.3% (active)"}, {"smiles": "C[C@@H]1CCCCO[C@@H](CN(C)Cc2ccc(C(F)(F)F)cc2)[C@@H](C)CN([C@H](C)CO)C(=O)c2cc(NC(=O)Nc3ccccc3)ccc2O1", "inhibition": "110% (active)"}, {"smiles": "CNC(=O)C[C@H]1CC[C@H]2[C@@H](COc3ccc(NC(=O)c4cccc(OC)c4)cc3C(=O)N2C)O1", "inhibition": "3.49%"}]}]}
